# Measured values taken from PubChem BioAssay AID1159580 (chemical genetic matrix, 2015).
# In all, about 5,500 compounds went through this assay and about 2,000 (36%) were called active. About 18% were inconclusive and are not listed. This is one part of the list. Unmarked numbers belong to inactive results. Rule as the data show it: active = normalized growth mostly below about 0.91 (no sharp cut-off); inconclusive = no clear call, values can overlap the other calls; inactive = mostly above about 0.92.
# Experiment: chemical genetic growth profiling, strain panel (AID 1159580);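 also: tested at 20 µM; growth read once vehicle control cultures reached saturation at 30 °C; 1 = growth at the plate median or of vehicle wells; lower values mean less growth of the strain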
# Settings: S. cerevisiae deletion strains, growth OD
# [1] = locus YAR019C, strain CDC15, stronger effect = lower value
# [2] = locus YBL105C, strain PKC1, stronger effect = lower value
# [3] = locus YBR135W, strain CKS1, stronger effect = lower value
# [4] = locus YBR136W, strain MEC1, stronger effect = lower value
# [5] = locus YBR160W, strain CDC28, stronger effect = lower value
# [6] = locus YDL017W, strain CDC7, stronger effect = lower value
# [7] = locus YDL028C, strain MPS1, stronger effect = lower value
# [8] = locus YDL101C, strain DUN1, stronger effect = lower value
# [9] = locus YDL108W, strain KIN28, stronger effect = lower value
# [10] = locus YDL132W, strain cdc53, stronger effect = lower value
# [11] = locus YDL214C, strain PRR2, stronger effect = lower value
# [12] = locus YDR052C, strain DBF4, stronger effect = lower value
# [13] = locus YDR054C, strain cdc34, stronger effect = lower value
# [14] = locus YDR226W, strain ADK1, stronger effect = lower value
# [15] = locus YDR477W, strain SNF1, stronger effect = lower value
# [16] = locus YER123W, strain YCK3, stronger effect = lower value
# [17] = locus YER133W, strain GLC7, stronger effect = lower value
# [18] = locus YFL009W, strain cdc4, stronger effect = lower value
# [19] = locus YFL029C, strain CAK1, stronger effect = lower value
# [20] = locus YFR003C, strain YPI1, stronger effect = lower value
# [21] = locus YFR019W, strain FAB1, stronger effect = lower value
# [22] = locus YFR028C, strain CDC14, stronger effect = lower value
# [23] = locus YGR040W, strain KSS1, stronger effect = lower value
# [24] = locus YGR052W, strain FMP48, stronger effect = lower value
# [25] = locus YGR092W, strain DBF2, stronger effect = lower value
# [26] = locus YHR030C, strain SLT2, stronger effect = lower value
# [27] = locus YHR079C, strain IRE1, stronger effect = lower value
# [28] = locus YHR082C, strain KSP1, stronger effect = lower value
# [29] = locus YHR205W, strain SCH9, stronger effect = lower value
# [30] = locus YIL147C, strain SLN1, stronger effect = lower value
# [31] = locus YJL095W, strain BCK1, stronger effect = lower value
# [32] = locus YJL128C, strain PBS2, stronger effect = lower value
# [33] = locus YJL157C, strain FAR1, stronger effect = lower value
# [34] = locus YJR016C, strain ILV3, stronger effect = lower value
# [35] = locus YJR066W, strain TOR1 (second series), stronger effect = lower value
# [36] = locus YJR066W, strain TOR1, stronger effect = lower value
# [37] = locus YKL048C, strain ELM1, stronger effect = lower value
# [38] = locus YKL067W, strain YNK1, stronger effect = lower value
# [39] = locus YKL101W, strain HSL1, stronger effect = lower value
# [40] = locus YKL193C, strain SDS22, stronger effect = lower value
# [41] = locus YKL203C, strain TOR2, stronger effect = lower value
# [42] = locus YLR113W, strain HOG1, stronger effect = lower value
# [43] = locus YLR133W, strain CKI1, stronger effect = lower value
# [44] = locus YLR403W, strain SFP1, stronger effect = lower value
# [45] = locus YML070W, strain DAK1, stronger effect = lower value
# [46] = locus YMR001C, strain CDC5, stronger effect = lower value
# [47] = locus YMR205C, strain PFK2 (second series), stronger effect = lower value
# [48] = locus YMR277W, strain FCP1, stronger effect = lower value
# [49] = locus YNL006W, strain LST8, stronger effect = lower value
# [50] = locus YNL020C, strain ARK1, stronger effect = lower value
# [51] = locus YNL161W, strain CBK1, stronger effect = lower value
# [52] = locus YNL183C, strain NPR1, stronger effect = lower value
# [53] = locus YNL207W, strain RIO2, stronger effect = lower value
# [54] = locus YNL222W, strain SSU72, stronger effect = lower value
# [55] = locus YNL307C, strain MCK1 (second series), stronger effect = lower value
# [56] = locus YOL078W, strain AVO1, stronger effect = lower value
# [57] = locus YOL136C, strain PFK27, stronger effect = lower value
# [58] = locus YOR061W, strain CKA2, stronger effect = lower value
# [59] = locus YOR119C, strain RIO1, stronger effect = lower value
# [60] = locus YOR231W, strain MKK1, stronger effect = lower value
# [61] = locus YOR329C, strain SCD5, stronger effect = lower value
# [62] = locus YPL031C, strain PHO85, stronger effect = lower value
# [63] = locus YPL153C, strain RAD53, stronger effect = lower value
# [64] = locus YPL204W, strain HRR25, stronger effect = lower value
# [65] = locus YPL209C, strain IPL1, stronger effect = lower value
# [66] = locus YPL256C, strain CLN2, stronger effect = lower value
# [67] = locus YPR025C, strain CCL1, stronger effect = lower value
# [68] = locus YPR106W, strain ISR1, stronger effect = lower value
# [69] = locus YPR111W, strain DBF20, stronger effect = lower value
# [70] = strain NNK1, stronger effect = lower value
# [71] = strain TSCII, stronger effect = lower value
smiles,measurement,setting,value
Cc1nc(-c2ccccn2)nc(SCc2ccccc2)c1Cl,normalized growth,[1],0.946
same,normalized growth,[2],0.945
same,normalized growth,[3],0.941
same,normalized growth,[4],0.94
same,normalized growth,[5],0.954
same,normalized growth,[6],0.949
same,normalized growth,[7],0.939
same,normalized growth,[8],0.942
same,normalized growth,[9],0.94
same,normalized growth,[10],0.93
same,normalized growth,[11],0.844
same,normalized growth,[12],0.94
same,normalized growth,[13],0.922
same,normalized growth,[14],0.942
same,normalized growth,[15],0.849
same,normalized growth,[16],0.747
same,normalized growth,[17],0.826
same,normalized growth,[18],0.935
same,normalized growth,[19],0.935
same,normalized growth,[20],0.943
same,normalized growth,[21],0.887
same,normalized growth,[22],0.94
same,normalized growth,[23],0.829
same,normalized growth,[24],0.853
same,normalized growth,[25],0.705
same,normalized growth,[26],0.843 (active)
same,normalized growth,[27],0.766
same,normalized growth,[28],0.849
same,normalized growth,[29],0.86
same,normalized growth,[30],0.935
same,normalized growth,[31],0.862
same,normalized growth,[32],0.927
same,normalized growth,[33],0.798
same,normalized growth,[34],0.936
same,normalized growth,[35],0.786
same,normalized growth,[36],0.792
same,normalized growth,[37],0.96
same,normalized growth,[38],0.849
same,normalized growth,[39],0.875
same,normalized growth,[40],0.937
same,normalized growth,[41],0.869
same,normalized growth,[42],0.802 (active)
same,normalized growth,[43],0.876
same,normalized growth,[44],0.772
same,normalized growth,[45],0.816
same,normalized growth,[46],0.942
same,normalized growth,[47],0.864
same,normalized growth,[48],0.941
same,normalized growth,[49],0.94
same,normalized growth,[50],0.827
same,normalized growth,[51],0.942
same,normalized growth,[52],0.826
same,normalized growth,[53],0.921
same,normalized growth,[54],0.943
same,normalized growth,[55],0.807
same,normalized growth,[56],0.938
same,normalized growth,[57],0.834
same,normalized growth,[58],0.815
same,normalized growth,[59],0.843
same,normalized growth,[60],0.819
same,normalized growth,[61],0.946
same,normalized growth,[62],0.791
same,normalized growth,[63],0.793
same,normalized growth,[64],0.834
same,normalized growth,[65],0.952
same,normalized growth,[66],0.934
same,normalized growth,[67],0.942
same,normalized growth,[68],0.95
same,normalized growth,[69],0.955
same,normalized growth,[70],0.945
same,normalized growth,[71],0.933
Cc1nc(-c2ccccn2)nc(N(C)Cc2ccccc2)c1Cl,normalized growth,[1],0.951
same,normalized growth,[2],0.961
same,normalized growth,[3],0.967
same,normalized growth,[4],0.955
same,normalized growth,[5],0.968
same,normalized growth,[6],0.962
same,normalized growth,[7],0.956
same,normalized growth,[8],0.962
same,normalized growth,[9],0.951
same,normalized growth,[10],0.961
same,normalized growth,[11],0.997
same,normalized growth,[12],0.965
same,normalized growth,[13],0.948
same,normalized growth,[14],0.956
same,normalized growth,[15],0.971
same,normalized growth,[16],0.93
same,normalized growth,[17],0.975
same,normalized growth,[18],0.953
same,normalized growth,[19],0.94
same,normalized growth,[20],0.963
same,normalized growth,[21],1
same,normalized growth,[22],0.976
same,normalized growth,[23],0.964
same,normalized growth,[24],1.04
same,normalized growth,[25],0.863
same,normalized growth,[26],0.932
same,normalized growth,[27],0.95
same,normalized growth,[28],0.998
same,normalized growth,[29],0.954
same,normalized growth,[30],0.952
same,normalized growth,[31],0.966
same,normalized growth,[32],0.973
same,normalized growth,[33],0.972
same,normalized growth,[34],0.969
same,normalized growth,[35],0.958
same,normalized growth,[36],0.952
same,normalized growth,[37],0.982
same,normalized growth,[38],0.97
same,normalized growth,[39],0.945
same,normalized growth,[40],0.96
same,normalized growth,[41],1.01
same,normalized growth,[42],1
same,normalized growth,[43],0.968
same,normalized growth,[44],0.959
same,normalized growth,[45],0.966
same,normalized growth,[46],0.956
same,normalized growth,[47],0.981
same,normalized growth,[48],0.964
same,normalized growth,[49],0.975
same,normalized growth,[50],0.973
same,normalized growth,[51],0.964
same,normalized growth,[52],1
same,normalized growth,[53],0.959
same,normalized growth,[54],0.96
same,normalized growth,[55],0.922
same,normalized growth,[56],0.96
same,normalized growth,[57],0.963
same,normalized growth,[58],0.941
same,normalized growth,[59],0.991
same,normalized growth,[60],0.994
same,normalized growth,[61],0.955
same,normalized growth,[62],0.952
same,normalized growth,[63],0.943
same,normalized growth,[64],0.938
same,normalized growth,[65],0.958
same,normalized growth,[66],0.985
same,normalized growth,[67],0.963
same,normalized growth,[68],0.974
same,normalized growth,[69],0.976
same,normalized growth,[70],0.979
same,normalized growth,[71],0.953
